Most compounds without a hit are left out; they make up all but 2.9% or so of the library.
EBNA-1 inh: blocks EBNA-1 binding to DNA. EBNA-1 DNA binding, fluorescence polarization. inhibition, % at 14.8 µM. hit rate 0.34% among 300,000; in the data active means inhibition above about 28%
ZTA counter: ZTA (EBV) inhibition in EBNA-1 counter-screen. ZTA-DNA binding, fluorescence polarization. inhibition, % at 11 µM. hit rate 0.15% among 320,000. AID 2234; in the data active means inhibition above about 33%
Target sequence (P03206 whole entry, looked up): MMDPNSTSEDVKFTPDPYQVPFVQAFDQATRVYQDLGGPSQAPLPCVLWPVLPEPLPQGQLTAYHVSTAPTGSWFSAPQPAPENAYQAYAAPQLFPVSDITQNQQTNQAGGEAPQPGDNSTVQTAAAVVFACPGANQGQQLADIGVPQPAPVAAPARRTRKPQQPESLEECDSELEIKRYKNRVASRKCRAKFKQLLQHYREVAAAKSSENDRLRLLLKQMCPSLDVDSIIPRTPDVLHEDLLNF
PAFAH1B2 FP inh: blocks human PAF acetylhydrolase 1b catalytic subunit 2; recombinant PAFAH1B2, FP-rhodamine activity probe, fluorescence polarization; inhibition, % at 3.39 µM; hit rate 1.2% among 340,000;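 active means inhibition above the mean of all tested compounds plus 3 SD, cut at about 24% in these data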;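 further: 0% = enzyme with DMSO and 100% = wells lacking PAFAH1B2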
Target sequence (P68402 whole entry, looked up): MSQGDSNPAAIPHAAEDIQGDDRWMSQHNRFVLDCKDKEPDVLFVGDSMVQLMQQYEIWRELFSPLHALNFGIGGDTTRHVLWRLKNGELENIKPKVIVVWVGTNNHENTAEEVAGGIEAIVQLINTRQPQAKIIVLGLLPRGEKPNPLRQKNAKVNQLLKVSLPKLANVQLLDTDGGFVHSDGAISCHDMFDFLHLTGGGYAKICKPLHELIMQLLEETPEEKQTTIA
PAFAH1B3 inh: inhibitors of human PAFAH1B3. Q15102. recombinant PAFAH1B3, FP-rhodamine probe, fluorescence polarization. inhibition, % at 3.39 µM. hit rate 0.28% among 340,000;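 active means inhibition above the screen-wide average of all tested compounds plus 3 SD, cut at about 25% in these data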;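 further: 0% = enzyme with DMSO only and 100% = wells lacking PAFAH1B3 protein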
PAFAH2 FP inh: PAFAH2 (human) inhibition; Q99487; recombinant PAFAH2, FP-rhodamine activity probe, fluorescence polarization; inhibition, % at 3.39 µM; hit rate 0.99% among 340,000; AID 492956;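 active means inhibition above the mean over all tested compounds plus 3 SD, cut at about 30% in these data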;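 further: inhibitors block probe labeling of enzyme so polarization drops; 0% = enzyme with DMSO and 100% = wells lacking PAFAH2 protein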
rCAG binder: binds r(CAG) RNA repeats | r(CAG) RNA repeat, TO-PRO-1 dye displacement fluorescence | inhibition, % at 3 µM | hit rate 1.3% among 370,000;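 active means inhibition above the plate cutoff, the mean of all test compounds on that plate plus 3 SD, cut at about 35% in these data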;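 further: 0% = DMSO alone and 100% = 100 µM mitoxantrone as full dye displacement; higher means more dye released from RNA so lower well fluorescence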
PAFAH2 confirm: confirmation of human PAFAH2 inhibitors | recombinant PAFAH2, FP-rhodamine activity probe, fluorescence polarization | hit rate 65% among 2,300 | shares compounds with PAFAH2 FP inh | AID 493030 | inhibition, % at 3.39 µM;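 active means mean inhibition over three repeats above a set limit taken from the earlier primary screen, cut at about 30% in these data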;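 further: inhibitor blocks binding of rhodamine activity probe so polarization falls; 0% = enzyme with DMSO and 100% = wells lacking PAFAH2 protein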
Active calls of the source: *; . = no result given.

SMILES	EBNA-1 inh	ZTA counter	PAFAH1B2 FP inh	PAFAH1B3 inh	PAFAH2 FP inh	rCAG binder	PAFAH2 confirm
COC(=O)c1cc(-c2cccc(C(F)(F)F)c2)c(=O)n2c1CCC2	.	.	.	.	.	0	.
O=C(CSc1nnc(-c2ccccn2)n1-c1ccccc1)c1ccc(F)cc1	.	.	.	.	.	2	.
Cc1cccc(C)c1NC(=O)C(c1cc2ccccc2o1)N1CCC(c2ccccc2)CC1 (stereo unspecified)	.	.	.	.	.	1	.
CCOc1ccc2nc(NS(=O)(=O)c3ccc(NC(C)=O)cc3)sc2c1	-4	-12	4	6	6	21	.
O=C(NC1CCCC1)C(C1CC1)n1c(C2CC2)nc2ccccc21 (stereo unspecified)	.	.	.	.	.	0	.
O=C(COC(=O)/C=C/c1cccc(Cl)c1)Nc1cccc(S(=O)(=O)NC2=NCCC2)c1	.	7	1	-2	25	9	.
COc1ccc(/C=C/C(=O)OCC(=O)Nc2ncc(Cl)cc2Cl)cc1	.	.	0	-2	37*	6	43*
CCN(C(=O)[C@@H]1CC(=O)O[C@@H]1c1ccccc1)c1ccccc1	.	.	.	.	.	1	.
Cc1ccc2nc(-c3ccccc3C)oc(=O)c2c1	3	-2	-2	3	65*	-2	45*
O=C(OCN1C(=O)c2ccccc2C1=O)c1ccc(Cl)nc1	-7	-1	5	2	-2	-2	.
COc1cc(/C=C/C(=O)OCC(=O)NCc2ccc(F)cc2)ccc1O	.	.	4	5	69*	6	56*
CCc1ccccc1SCc1noc(C(=O)NCC2CCCO2)c1C(=O)O (stereo unspecified)	4	-19	16	6	40*	19	26
Cc1ccc(NC(=O)c2ccc(NCCc3ccccc3)c([N+](=O)[O-])c2)cc1F	-3	-11	2	6	3	0	.
O=S1(=O)c2ccc(Br)cc2OC[C@@H](Cc2ccccc2)N1Cc1cn(Cc2ccc(F)cc2)nn1	.	.	.	.	.	1	.
Cc1ccc(C(=O)NCCSc2c(C)[nH]c3ccccc23)cc1[N+](=O)[O-]	3	-7	8	6	30*	6	19
CCOC(=O)[C@]12CCCC=C1N(Cc1ccc(OC)cc1)C(=O)[C@@H]2CC(=O)N1CCSCC1	.	.	.	.	.	0	.
CC(=O)c1c(C)[nH]c(C(=O)OCC(=O)Nc2ccc(Cl)c(S(=O)(=O)N(C)C)c2)c1C	3	3	-3	0	71*	10	61*
CC(C(=O)NCCS(=O)(=O)c1ccc(Br)cc1)S(=O)(=O)c1ccc(Cl)cc1 (stereo unspecified)	5	13	18	4	3	-1	.
N#Cc1ccccc1NC(=O)COC(=O)c1c[nH]c2ccccc12	.	.	-4	-5	69*	4	67*
Cc1noc(C)c1COc1ccc(C(=O)OCc2nnc(-c3ccc(Cl)cc3)o2)cc1	-1	16	1	-3	66*	2	69*
CCN(CC)S(=O)(=O)c1cccc(NC(=O)COC(=O)c2cccs2)c1	14	3	4	6	61*	1	46*
c1ccc2c(-c3c[nH]c4ccccc34)c3ccccc3nc2c1	-4	19	-2	1	-6	5	.
O=C(COC(=O)c1cccnc1Cl)Nc1ccc2c(c1)OCCO2	-2	18	-1	9	36*	-1	30*
Cc1ccccc1C(=O)OCc1nnc(-c2ccc(Cl)cc2)o1	-3	-11	4	1	33*	-2	25
CCCCNC(=O)C1C(c2ccc(C(F)(F)F)cc2)=Nc2ccccc2N1C(C)=O (stereo unspecified)	.	.	.	.	.	-2	.
SMILES	EBNA-1 inh	ZTA counter	PAFAH1B2 FP inh	PAFAH1B3 inh	PAFAH2 FP inh	rCAG binder	PAFAH2 confirm
Cc1ccc(C2(c3noc(CN4CCOCC4)n3)CCCC2)cc1	-4	10	8	5	-3	-4	.
CCOc1ccc(C(=O)OCC(=O)NC(C)C)cc1	-1	7	-1	0	55*	-3	43*
COc1ccccc1NS(=O)(=O)c1ccc(O)c(C(=O)OCC(=O)N2CCc3ccccc32)c1	-5	-15	10	1	45*	14	28
O=C(COC(=O)c1ccc2[nH]c3c(c2c1)CCCC3)Nc1ccccc1Cl	7	-1	1	8	32*	3	23
O=[N+]([O-])c1ccc(C=Nc2cccc3ccccc23)s1	2	0	9	15	66*	.	8
Cc1cc(Nc2cccc(Br)c2)c2ccccc2n1	-10	-19	-3	4	50*	3	8
CCCCOC(=O)n1c(=O)oc2ccc(S(=O)(=O)N3CCCCC3)cc21	6	10	8	8	66*	12	61*
Cc1cc(C)c(S(=O)(=O)N2CCN(C(=O)N3CCCCC3)CC2)c(C)c1	-2	4	-3	8	34*	-9	30*
CC(CCN1CCC(C(O)(c2ccccc2)c2ccccc2)CC1)Oc1cc(F)cc(C#N)c1 (stereo unspecified)	.	.	.	.	.	4	.
O=C(COC(=O)/C=C/c1cccc(Cl)c1)NCCc1ccc(Cl)cc1Cl	-4	1	1	8	42*	1	44*
O=C1CC(c2ccccc2)CN1C(=O)c1cncc(Br)c1 (stereo unspecified)	-3	-2	0	-2	64*	-1	61*
Cc1ccc(C(=O)OCC(=O)NCCc2ccc(F)cc2)cc1S(=O)(=O)N1CCOCC1	.	.	6	-5	47*	3	37*
Cc1cc(C)cc(OC[C@@H](O)CN2CCC(C(O)(c3ccccc3)c3ccccc3)CC2)c1	.	.	.	.	.	0	.
CC1(C)CC(=O)C(N=Nc2cccc(S(=O)(=O)N3CCOCC3)c2)=C(O)C1	3	-17	-3	-1	-4	-3	.
CCOc1cc(/C=C/C(=O)OCC(=O)NCc2ccco2)cc(Cl)c1OC	6	-3	2	0	15	1	.
COc1ccc(-n2nnnc2SCC(=O)N2CCCc3ccccc32)cc1OC	-4	-10	5	-1	-5	-5	.
N#Cc1ccccc1N1CCN(C(=O)C2CCN(c3ncnc4c3sc3cccc(F)c34)CC2)CC1	.	.	.	.	.	10	.
COC(=O)[C@]12C[C@H](CC(=O)NCC34CC5CC(CC(C5)C3)C4)C(=O)N(Cc3ccccc3)C1=C[C@H](COCc1ccccc1)O[C@@H]2C	.	.	.	.	.	10	.
CC(C)=CC(=O)OCC(=O)Nc1ccc(Cl)cc1	1	-6	3	4	80*	-3	78*
CC(C)CNc1ccc2c(c1)OC[C@H](C)NS2(=O)=O	.	.	.	.	.	0	.
O=C(COC(=O)c1ccc([N+](=O)[O-])cc1)NC1CCCC1	7	-1	-3	8	6	1	.
CCOc1ccccc1Nc1nnc(SCC(=O)Nc2ccc3[nH]c(=O)[nH]c3c2)s1	-7	-8	1	18	-7	12	.
Cc1ccc(-c2nc(CSCC(=O)N3CCOCC3)c(C)o2)cc1	13	24	3	6	-1	-4	.
CC(=O)c1c(C)[nH]c(C(=O)OCC(=O)Nc2ccc(Cl)cc2[N+](=O)[O-])c1C	1	-15	6	-1	48*	1	32*
